Laboratory results as given in ChEMBL document CHEMBL3988442, “University of Dundee, Small-Polar-MMV Screening Library” (2021).
Hit rate of the full screen: of about 69,000 compounds, about 1,000 (1.4%) showed an effect of 50% or more. Only a selection was taken, and strong results are over-represented in it overall.

Test system: Leishmania donovani
Assay: Leishmania intramacrophage assay
Type: functional, organism-based
Set-up: scale not given: in the data most compounds retested in dose-response had high values

## Cc1nc(-c2ncc(C(=O)NCCNc3ncccc3C)c(O)n2)cs1
30.3 µM, […]
  Percent Effect: 28.4%

## Cc1cccnc1NCCNC(=O)c1cnc(-c2ccccn2)nc1O
30.3 µM, […]
  Percent Effect: 81.9%

## Cc1cccnc1NCCNC(=O)c1cnc(-c2cccs2)nc1O
30.3 µM, […]
  Percent Effect: 22.97%

## O=C(c1occc1CN1C(=O)Cc2ccccc21)N1CCCCCC1
30.3 µM, […]
  Percent Effect: 31.83%

## Cc1cc(NC(=O)c2ccccc2Br)n(C)n1
30.3 µM, […]
  Percent Effect: -1.29%

## CC(C1CCN(Cc2ccc(OC(F)F)cc2)CC1)N1CCOCC1 (stereo unspecified)
30.3 µM, […]
  Percent Effect: 57.26%

## CC(C)Oc1cccc(CN2CCC(c3n[nH]c4ncccc34)CC2)c1
30.3 µM, […]
  Percent Effect: -3.157%

## CC(C1CCN(Cc2ccccc2OC(F)F)CC1)N1CCOCC1 (stereo unspecified)
30.3 µM, […]
  Percent Effect: 38.92%

## CC(C)Oc1cccc(CN2CCC(C(C)N3CCOCC3)CC2)c1 (stereo unspecified)
30.3 µM, […]
  Percent Effect: 60.52%

## CC(C1CCN(Cc2ccc(N(C)C)nc2)CC1)N1CCOCC1 (stereo unspecified)
30.3 µM, […]
  Percent Effect: 35.27%

## CC(C1CCN(Cc2cccc(OC(F)F)c2)CC1)N1CCOCC1 (stereo unspecified)
30.3 µM, […]
  Percent Effect: 37.87%

## CN1CCN(C(=O)c2n[nH]c3c2CN(C2CCOC2)CC3)CC1 (stereo unspecified)
30.3 µM, […]
  Percent Effect: 7.447%

## CCc1c(C)sc2c1c(N)nc(=O)n2CCN1CCCCC1
30.3 µM, […]
  Percent Effect: 45.7%

## OC(CN1CCC(c2ccn[nH]2)CC1)c1ccccc1F (stereo unspecified)
30 µM
  Percent Effect: 30.71%

## COC[C@@]12CCC[C@@H]1CN(C(=O)COC1CCCC1)C2
30.3 µM, […]
  Percent Effect: 36.81%

## CN(C)C(=O)CO[C@H]1CO[C@@]2(CCN(Cc3ccoc3)C2)C1
30.3 µM, […]
  Percent Effect: 51.04%

## CN(C)C(=O)COC1COC2(CCN(c3cccc(F)c3)CC2)C1.O=C(O)C(F)(F)F (stereo unspecified)
30.3 µM, […]
  Percent Effect: 52.62%

## Cc1ccc(N2CCC3(CC2)CC(OCC(=O)N(C)C)CO3)nn1 (stereo unspecified)
30 µM, 30.03 µM
  Percent Effect: 10.68%

## COc1ccccc1CN1CC[C@]2(C[C@@H](OCC(=O)N(C)C)CO2)C1.O=C(O)C(F)(F)F
30.3 µM, […]
  Percent Effect: 48.44%

## CN(C)C(=O)COC1COC2(CCN(c3ncccn3)CC2)C1 (stereo unspecified)
30.3 µM, […]
  Percent Effect: 64.89%

## CN(C)C(=O)CO[C@H]1CO[C@@]2(CCN(Cc3ccsc3)C2)C1.O=C(O)C(F)(F)F
30.3 µM, […]
  Percent Effect: 39.07%

## CCOC1COC2(CCN(Cc3cccc(F)c3)CC2)C1.O=C(O)C(F)(F)F (stereo unspecified)
30 µM, 30.03 µM
  Percent Effect: 37.88%

## COc1ccc(OCC(=O)NS(=O)(=O)c2ccc(Br)s2)cc1
30 µM
  Percent Effect: -22.07%

## Cc1occc1C(=O)N1CCCn2cnc(CN3CCCC3=O)c2C1
30.3 µM, […]
  Percent Effect: 1.546%

## CCOc1ccc(NC(C)=O)cc1S(=O)(=O)Nc1ccon1
30.3 µM, […]
  Percent Effect: 32.01%

## CC(C)C(=O)Nc1ncn(Cc2cccc(Br)c2)n1
30.3 µM, […]
  Percent Effect: 26.25%

## O=C(c1ccoc1)N1CC[C@@H]2O[C@@H](COCC3CCOCC3)CC[C@@H]21
30.3 µM, […]
  Percent Effect: 5.212%

## Cn1ncc(Cl)c1C(=O)N1CCC(c2nnsc2S(C)(=O)=O)CC1
30.3 µM, […]
  Percent Effect: 50.11%

## Cn1nc(C2CC2)cc1C(=O)N1CCC(c2nnsc2S(C)(=O)=O)CC1
30.3 µM, […]
  Percent Effect: 16.49%

## Cn1nccc1C(=O)N1CCC(c2nnsc2S(C)(=O)=O)CC1
30.3 µM, […]
  Percent Effect: 17.02%

## N#Cc1ccc(C(=O)N2CC[C@H]3[C@H]2CCN3CC2CCOCC2)cc1.O=C(O)C(F)(F)F
30.3 µM, […]
  Percent Effect: 9.058%

## Cc1nc(CNc2ccccc2CCC(F)(F)F)cs1
30.3 µM, […]
  Percent Effect: 6.456%

## Cc1cnc(NC(=O)c2csc(NCC(C)C)n2)s1
30.3 µM, […]
  Percent Effect: 62.13%

## O=C(Nc1nccs1)c1csc(NC2CCCC2)n1
30.3 µM, […]
  Percent Effect: 48.24%

## Cc1cnc(NC(=O)c2csc(NC3CCCC3)n2)s1
30.3 µM, […]
  Percent Effect: 92.33%

## O=C(Nc1ccccn1)c1csc(NC2CCCC2)n1
30.3 µM, […]
  Percent Effect: -23.02%

## Cc1cccc(NC(=O)c2csc(NCC(C)C)n2)n1
30.3 µM, […]
  Percent Effect: -8.581%

## CC(=O)NCC1CCC2(CCN(c3nccc(C4CCCC4)n3)CC2)O1 (stereo unspecified)
30.3 µM, […]
  Percent Effect: 3.551%

## Cn1cc(N2CC3(COCCN(Cc4ccccn4)C3)OCC2=O)cn1.O=C(O)C(F)(F)F (stereo unspecified)
30.3 µM, […]
  Percent Effect: 33.72%

## COc1cccc(C(=O)NCC2CCN(C(=O)c3ccoc3)CC2)c1
30.3 µM, […]
  Percent Effect: 42%

## CCn1cc(CN2C[C@H]3CC[C@@H]2CN(C(=O)c2ccncc2)C3)cn1
30.3 µM, […]
  Percent Effect: -21.9%

## CC(C)c1nnc(NC(=O)Cc2csc(-c3nnc[nH]3)n2)s1
30.3 µM, […]
  Percent Effect: 6.395%

## CCC(C)c1csc(NC(=O)Cc2csc(-c3nnc[nH]3)n2)n1 (stereo unspecified)
30.3 µM, […]
  Percent Effect: 56.95%

## CCC(C)c1csc(NC(=O)c2sc(-c3nnc[nH]3)nc2C)n1 (stereo unspecified)
30.3 µM, […]
  Percent Effect: 32.74%

## Cc1c(C)c(C)c2[nH]c(-c3cn(C4CCNCC4)nn3)nc2c1C
30.3 µM, […]
  Percent Effect: 88.31%

## Cc1ccc(-n2ccnc2-c2cn(C3CCNCC3)nn2)c(Cl)c1
30.3 µM, […]
  Percent Effect: 17.13%

## CSc1ccccc1-n1ccnc1-c1cn(C2CCNCC2)nn1
30.3 µM, […]
  Percent Effect: -6.736%

## OCCc1ccccc1-n1ccnc1-c1cn(C2CCNCC2)nn1
30.3 µM, […]
  Percent Effect: -17.07%

## Cc1cccc2[nH]c(-c3cn(C4CCNCC4)nn3)nc12
30.3 µM, […]
  Percent Effect: 8.553%

## Cc1ccc2[nH]c(-c3cn(C4CCNCC4)nn3)nc2c1C
30.3 µM, […]
  Percent Effect: 79.71%

## Cc1cc2nc(-c3cn(C4CCNCC4)nn3)[nH]c2cc1C
30.3 µM, […]
  Percent Effect: 79.71%

## Clc1ccccc1CCn1ccnc1-c1cn(C2CCNCC2)nn1
30.3 µM, […]
  Percent Effect: -11.26%

## COc1cccc(CCn2ccnc2-c2cn(C3CCNCC3)nn2)c1
30.3 µM, […]
  Percent Effect: -3.244%

## CCCc1noc(CN2CCOCC2C)n1 (stereo unspecified)
30.3 µM, […]
  Percent Effect: -25.75%

## COCc1noc(Cn2ncn3cccc3c2=O)n1
30.3 µM, […]
  Percent Effect: -34.29%

## Cc1nccc(N[C@H]2CN(C(=O)CN3CCOCC3)C[C@@H]2C(C)C)n1
30.3 µM, […]
  Percent Effect: 9.574%

## CC(C)n1cnc2c1C(C(=O)N1CCOCC1)N(CC1CC1)CC2.O=C(O)C(F)(F)F (stereo unspecified)
30.3 µM, […]
  Percent Effect: 17.66%

## O=C(NCc1ccccn1)Nc1ccc2[nH]nnc2c1
30.3 µM, […]
  Percent Effect: 23.78%

## Cn1ccc(CN2CCCC23CCN(Cc2ccccc2F)CC3)n1.O=C(O)C(F)(F)F.O=C(O)C(F)(F)F
30.3 µM, […]
  Percent Effect: 36.62%

## O=C(O)[C@@H]1CN(Cc2ccc3nsnc3c2)C[C@H]1c1cccnc1
30.3 µM, […]
  Percent Effect: 23.58%

## Cc1ccccc1-c1noc(CN2CCn3c(nnc3C3CC3)C2)n1
30 µM, 30.03 µM
  Percent Effect: 9.47%

## COc1cccc(CN2CC(O)CN(C(=O)C3CCC3)CC2=O)c1OC (stereo unspecified)
30.3 µM, […]
  Percent Effect: 10.32%

## COc1c(C2CCCN2C(=O)c2ccoc2C)c(C)nn1C (stereo unspecified)
30.3 µM, […]
  Percent Effect: 0.8433%

## Cc1nn(C)cc1C(=O)NCc1cc(N(C)C)nc2ccccc12
30.3 µM, […]
  Percent Effect: 27.45%

## CCn1nc(C)cc1C(=O)NCc1cc(N(C)C)nc2ccccc12
30.3 µM, […]
  Percent Effect: 34.59%

## Cc1nn(C)c(C)c1C(=O)NCc1cc(N(C)C)nc2ccccc12
30.3 µM, […]
  Percent Effect: 50.16%
